This is part of a sample that, as a whole, favours compounds with a hit. Of some 83,000 tested, about 20% had one in any assay.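 Step 1: grow cells in 96-well plates. Step 2: add test compound at a single concentration. Step 3: incubate 48 h. Step 4: record percent growth.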 Values without a mark were called inactive. Activity calls are given as the source filed them. How the source made its calls: active means growth percent below 10; inactive means the rest.
These molecules were tested on HL-60(TB) leukemia (assay: NCI-60 one-dose screen, 48 h (100 = growth as untreated, 0 = no growth, -100 = all killed)). Conditions: 10 µM unless noted.

SMILES | growth
C=C1CCC2C3(C)COC(c4cc(F)cc(F)c4)OC3CCC2(C)C1C/C=C1/C(=O)OCC1O (configuration not stated) | -9.61% (active)
O=c1[nH]c2ccccc2cc1CSc1ccc(Nc2nccc(-c3ccc4c(c3)OCO4)n2)cc1 | 97.4%
Nc1cc2ccccc2c(=O)n1NC(=O)c1ccccc1 | 101%
CC(C)C(C(=O)O)n1c(O)c(/C=C2/C=c3cc4c(cc3=NC2=O)OCO4)sc1=S (configuration not stated) | 105%
O=C(O)c1cccc(-c2ccc(/C=N/NC(=O)c3[nH]c4ccc(Br)cc4c3-c3ccccc3)o2)c1 | 88.5%
O=S(=O)(c1nc(-c2ccc(Br)cc2)oc1-c1ccc(Cl)cc1)N1CCCC(O)C1 (configuration not stated) | 31.4%
COc1ccc2c(c1)c(-c1cc3nc(-c4cn(C)c5ncccc45)cc(N)n3n1)cn2C | -66.3% (active)
COc1ccc2[nH]c(=O)cc(-n3ncc(C(=O)/C=C/c4cc(OC)c(OC)c(OC)c4)c3C)c2c1 | -33.4% (active)
N#Cc1c(-c2ccccc2Cl)cc(-c2ccc3ccccc3c2)[nH]c1=O | 71.9%
C#CCNC(=O)CCC(=O)OC[C@]12CC[C@@H](C(=C)C)[C@@H]1C1CC[C@@H]3[C@@]4(C)CCCNC(C)(C)[C@@H]4CC[C@@]3(C)[C@]1(C)CC2 (some centres not stated) | -39% (active)
O=C(c1ccc(Cl)cc1)C(c1c[nH]c2ccccc12)c1c[nH]c2ccccc12 | -26.2% (active)
CCS(=O)(=O)N1CCCC(C(=O)Nc2nc3ccc(NC(=O)c4ccc(F)c(OC)c4F)cc3s2)C1 (configuration not stated) | 53.9%

— PubChem BioAssay (NCI)
